# Screening data deposited in PubChem BioAssay by several laboratories.
# This is a sample that favours compounds with a hit; in the whole collection about 0.92% have one here.
# FadD28 FP inh: M. tuberculosis FadD28 bisubstrate binding inhibition | FadD28 bisubstrate probe binding, fluorescence polarization | inhibition, % at 12.5 µM | actives 0.22% (n = 360,000) | AID 588549; in the data active means inhibition above about 8.5%, passing the limit was not always enough; inconclusive means no clear call, values can overlap the other calls
# Mtb betalactam: beta-lactam sensitization of Mtb H37Rv; inhibition, % at 25 µM; M. tuberculosis H37Rv growth with meropenem, percent inhibition; AID 434955; actives 0.27% (n = 330,000);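 further: growth measured after seven days incubation then overnight dye step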
# RecA intein inh: inhibitors of M. tuberculosis RecA intein splicing | cell-free RecA intein splicing, fluorescence | P9WHJ3 | actives 0.75% (n = 290,000) | inhibition, % (concentration not given with the values) | AID 2221; in the data active means inhibition above about 30%; inconclusive means no clear call, values can overlap the other calls
# Mtb UGM inh: inhibitors of M. tuberculosis UDP-galactopyranose mutase | inhibition, % at 10 µM | actives 0.06% (n = 320,000) | purified UGM, fluorescence polarization probe displacement | AID 504406; in the data active means inhibition above about 10%, passing the limit was not always enough; inconclusive means no clear call, values can overlap the other calls
# Mtb hypoxia rep: inhibitors of hypoxia-regulated fluorescent reporter in Mycobacterium tuberculosis. M. tuberculosis hypoxia-regulated fluorescent reporter, fluorescence. fluorescence inhibition, % (concentration not given with the values). actives 0.1% (n = 300,000); in the data active means fluorescence inhibition mostly above about 23%, no sharp cut-off; inactive means mostly below about 17%
# Rv3671c protease: inhibits the M. tuberculosis serine protease Rv3671c | P9WHR9 | inhibition, % at 5.96 µM | actives 0.048% (n = 320,000); in the data active means inhibition above about 38%;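 further: extracellular domain of Rv3671c used as enzyme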
# Target sequence (P9WHR9 whole entry, looked up, the tested form may be a part): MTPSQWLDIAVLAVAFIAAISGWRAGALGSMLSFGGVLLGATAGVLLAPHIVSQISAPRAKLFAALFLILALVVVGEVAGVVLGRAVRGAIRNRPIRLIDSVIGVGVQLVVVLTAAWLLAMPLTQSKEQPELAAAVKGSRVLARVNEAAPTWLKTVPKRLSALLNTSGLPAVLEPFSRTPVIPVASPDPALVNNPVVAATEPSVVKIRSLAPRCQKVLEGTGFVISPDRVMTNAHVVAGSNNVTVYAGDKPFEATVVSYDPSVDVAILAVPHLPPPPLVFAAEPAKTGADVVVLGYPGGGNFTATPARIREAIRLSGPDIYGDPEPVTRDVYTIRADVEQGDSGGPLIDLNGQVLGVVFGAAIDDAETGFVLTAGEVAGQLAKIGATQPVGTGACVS
# GFP chromophore: counter-screen GFP chromophore formation inhibition. shares compounds with RecA intein inh. cell-free GFP chromophore formation, fluorescence. EC50, µM. actives 83% (n = 2,100)
# Numbers stand for hits; 0 = inactive; ? = inconclusive; - = not tested or not shown. Unless noted, how the calls were made is not given here.
SMILES,FadD28 FP inh,Mtb betalactam,RecA intein inh,Mtb UGM inh,Mtb hypoxia rep,Rv3671c protease,GFP chromophore
c1coc(-c2nnc(-c3ccco3)nn2)c1,0,0,58,0,0,0,9.1
CC1(C)Cc2ccccc2C2=NNC(=O)C2=N1,0,0,94.1,0,0,0,1.1
FC(F)(F)c1nnc(-c2ccccc2)nc1Oc1ccc(Cl)cc1Cl,0,0,61,0,-,0,0.45
Cn1c(SCC(=O)NCC2CCCO2)ncc(C(=O)Nc2ccc(F)cc2)c1=O (stereo not drawn),0,0,38.6,0,0,0,0.89
CCOC(=O)CNC(=O)CSc1nnc(C)c(=O)[nH]1,0,0,0,0,0,0,-
CSc1nc(-c2ccc(Cl)cc2)nn1C(=O)c1ccco1,0,0,38,0,0,0,0
O=[N+]([O-])c1cccc(C(=Nc2ccccc2)NO)c1,0,0,0,0,0,0,-
COc1ccc(NC(=S)Nc2ccc3nsnc3c2)cc1,0,0,40,0,0,0,0
CCCCCn1c(N)c(C(=O)NCCN2CCOCC2)c2nc3ccccc3nc21,0,0,0,0,-,0,-
Cc1[nH]c2ccccc2c1/C=C/c1nc2ccccc2c(=O)n1CCO,0,0,0,0,0,0,-
COCCCNC(=O)C1C2C=CC3(CN(Cc4ccc(C)cc4)C(=O)C13)O2 (stereo not drawn),0,0,0,0,0,0,-
O=C(/C=C/c1ccccc1)c1ccccc1,0,0,0,0,-,0,-
CC(C)C[C@H]1C(=O)N2CCC[C@H]2[C@]2(O)O[C@](NC(=O)[C@@H]3C=C4c5cccc6[nH]c(Br)c(c56)CC4N(C)C3)(C(C)C)C(=O)N12 (stereo partly drawn),0,0,56,0,-,0,0
O=[N+]([O-])c1ccc(-[n+]2c(-c3ccccc3)cc(-c3ccccc3)cc2-c2ccccc2)cc1,0,0,0,0,0,0,-
COc1ccc2nc(Sc3c([N+](=O)[O-])nc(C)n3Cc3ccccc3)[nH]c2c1,-,0,0,0,0,0,-
CN(C)c1ncc(C2=C(Cl)C(=O)C(N3CCCC3)=C(Cl)C2=O)s1,0,0,60,0,0,0,4.4
O=C1c2ccccc2C(=O)C12OC2c1ccc(Cl)cc1 (stereo not drawn),-,0,72,0,-,0,0
CCOc1ccc(C(=O)COC(=O)CN2C(=O)NC3(CCCCC3C)C2=O)cc1 (stereo not drawn),0,0,-,0,0,0,-
CC(=O)Nc1ccc(S(=O)(=O)NC2=C(N3CCN(c4ccc(F)cc4)CC3)C(=O)c3ccccc3C2=O)cc1,?,0,45,0,0,0,26
N=C1/C(=C\c2ccc(OC(=O)c3ccco3)cc2)C(=O)N=C2SC=NN12,0,-,0,-,0,-,-
CCCN1CC=C2C(C#N)=C(N)C(C#N)(C#N)C(c3cccc(OC)c3OC)C2C1 (stereo not drawn),0,0,0,0,0,0,-
N#Cc1ccc(NC(=O)c2cccs2)nc1,0,0,0,0,0,0,-
CCc1nc(SCC(=O)N2CCN(c3ccccc3)CC2)c2oc3ccccc3c2n1,0,0,32.4,0,0,0,0
O=C1C(Cc2ccccc2)Nc2ncnc(N3CCc4ccccc4C3)c2N1Cc1ccc(Cl)cc1 (stereo not drawn),0,0,33,0,-,0,0
CN(C)C(=S)N=Nc1[nH]c2ccccc2c1O,-,0,59,0,0,0,8.2
SMILES,FadD28 FP inh,Mtb betalactam,RecA intein inh,Mtb UGM inh,Mtb hypoxia rep,Rv3671c protease,GFP chromophore
COc1cccc(CN(C)C(=O)c2cc(-c3ccc(F)cc3)nc3ccccc23)c1,0,0,0,0,0,0,-
COC(CNC(=O)c1cccnc1)OC,0,0,0,0,0,0,-
N#Cc1c(NC(=O)/C=C/C(=O)O)sc2c1CCN(Cc1ccccc1)C2,0,0,0,0,0,0,-
Cc1cc(=O)oc2cc(OC(C)C(=O)Nc3ccc(C(N)=O)cc3)ccc12 (stereo not drawn),-,0,-,0,0,0,-
CC(C)(C)OC(=O)N[C@@H](Cc1ccccc1)c1nnc(S(=O)(=O)Cc2cccc(F)c2)o1,-,0,0,0,-,0,-
CC1=C(CC(=O)c2ccccc2)C(=O)c2ccccc2C1=O,0,0,43,0,0,0,26
C/C(CC(=O)Nc1cc(Cl)ccc1Cl)=N\NC(=O)COc1cccc(C)c1,0,0,0,0,-,0,-
Cc1cccc(C)c1-n1cccc1/C=C1\SC(=S)N(c2cccc(C(=O)O)c2)C1=O,0,0,33.5,0,0,0,11
CC(=O)Oc1ccc(N(C(C)=O)S(=O)(=O)c2ccccc2)c2ccccc12,0,-,-,-,-,-,-
CCCNC1=C(N(C(C)=O)c2cccc(F)c2)C(=O)c2ccccc2C1=O,0,0,63,0,0,0,15
CCOC(=O)c1c(NC(C)=O)sc2c1CCC(C=NCCCN(CC)CC)=C2Sc1ccccc1,0,0,61,0,-,0,0.37
O=C(c1c[nH]c(C(=O)C(Cl)(Cl)Cl)c1)c1ccccc1Br,0,0,51,0,0,0,26
FC(F)(F)c1nnc(-c2ccccc2)nc1Sc1ccccc1,0,0,63,0,-,0,27
CN1CCN(C(c2ccc(Cl)cc2)c2cc(Cl)c3cccnc3c2O)CC1 (stereo not drawn),0,0,79,0,-,0,31
O=S1(=O)CC(N2CCCC2)CN1C1CCCC1 (stereo not drawn),0,-,-,-,-,-,-
CN1CCN(C2=C(Cl)C(=O)N(c3cccc(Cl)c3)C2=O)CC1,0,0,0,0,0,0,-
CCN1/C(=C/c2cccc[n+]2C)Sc2ccc(OC)cc21,0,0,0,0,-,0,-
O=C1C(Cl)=C(N2CCCCC2)C(=O)C(Cl)=C1c1cnc(N2CCCCC2)s1,0,-,35,-,0,-,0.45
COc1cc(/C=C2/C(=O)N(c3ccc(C)c(C)c3)N=C2C)cc([N+](=O)[O-])c1O,0,0,42,0,0,0,21
CCOC(=O)c1c(OCC)[nH]c2c1cc(O)c1ccccc12,0,0,95,0,0,0,4.3
Cn1c(SCC(=O)NCC2CCCO2)ncc(C(=O)Nc2ccc(Cl)cc2)c1=O (stereo not drawn),0,0,54.3,0,0,0,0
COc1cccc(N=Nc2c(C)[nH]n(-c3ccccc3)c2=O)c1,0,0,0,0,0,0,-
O=S(=O)(c1ccccc1S(=O)(=O)N1CCCCC1)N1CCCCC1,0,0,0,0,0,0,-
COc1ccc(NS(=O)(=O)c2cccc(C(=O)Nc3cccc(C(=O)O)c3)c2)cc1,0,0,0,0,0,0,-
FC(F)(F)c1cccc(Sc2nc(-c3ccccc3)nnc2C(F)(F)F)c1,0,0,0,0,-,0,-
COc1ccc(NC(=O)CC(C)NCCCN2CCCC2=O)cc1 (stereo not drawn),0,0,0,0,0,0,-
